Results: PubChem BioAssay AID720690 (Broad Institute, 2013)
Entries with a potency or affinity are not part of this list. A number with no mark means an inactive call.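 The calls were made as follows: active = every repeat run showing a signal drop whose fitted half-maximal concentration is at most twice the top tested concentration; inconclusive = repeat runs disagree, or flat partial drop, or poor fit; inactive = the rest.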

Experiment: HEK293T cytotoxicity, dose response, cytotoxicity control for miR-122 modulator project, cell-based, activator set, cherry-pick (AID 720690);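 also: 0% = neutral control wells and -100% = MG132 cytotoxic control wells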
Settings: HEK293T viability, CellTiter-Glo luminescence, 48 h; series mostly up to 26 µM; activity change, negative = cytotoxicity: at the top concentration

Row | SMILES | activity change, negative = cytotoxicity
1 | COc1ccc(C#Cc2ccc3c(c2)O[C@H](CN(C)C(=O)CN2CCOCC2)[C@H](C)CN([C@H](C)CO)S3(=O)=O)cc1 | -27%
2 | CNC(=O)C[C@H]1CC[C@@H]2[C@H](COc3ccc(NC(=O)Nc4ccc(F)c(F)c4)cc3C(=O)N2C)O1 | 3.16%
3 | NS(=O)(=O)c1ccc(Nc2nc(-c3cccnc3)cs2)cc1 | -0.393%
4 | Cc1cc(C(=O)Nc2ccc3c(c2)C(=O)N(C)[C@H]2CC[C@@H](CC(=O)N[C@@H](C)c4ccccc4)O[C@H]2CO3)no1 | -6.39% [at 23.5 µM]
5 | C[C@@H]1CN([C@H](C)CO)S(=O)(=O)c2ccc(C3=CCCC3)cc2O[C@@H]1CN(C)C(=O)C1CCOCC1 | 4.94%
6 | O=C(C1CCOCC1)N1C[C@H]2[C@@H](c3ccccc31)[C@@H](CO)N2Cc1ccccc1 | -2.48%
7 | Cc1cccc(NC(=O)Nc2ccc3c(c2)C(=O)N(C)[C@@H]2CC[C@@H](CC(=O)NCc4ccccc4Cl)O[C@H]2CO3)c1 | 8.79%
8 | C[C@H]1CN([C@@H](C)CO)S(=O)(=O)c2ccc(C3=CCCC3)cc2O[C@H]1CN(C)Cc1cccnc1 | -11.6%
9 | CNC(=O)C[C@@H]1CC[C@@H]2[C@H](COc3ccc(NC(=O)c4cccc(OC)c4)cc3C(=O)N2C)O1 | 4.45%
10 | COc1ccc2[nH]c(C(=O)O)c(NS(=O)(=O)c3ccc(Cl)s3)c2c1 | -13.1%
11 | NC(=O)c1csc(-c2ccncc2)n1 | 8.98%
12 | COCC(=O)N(C)C[C@H]1Oc2cc(C#Cc3cccnc3)ccc2S(=O)(=O)N([C@H](C)CO)C[C@H]1C | -6.95%
13 | COC(=O)c1cc(NS(=O)(=O)c2ccc3c(c2)CCC(=O)N3)cc(C(=O)OC)c1 | 3.98%
